Shown is part of a subset that was picked to be rich in hits.
ST2 inh = inhibitors of human ST2 (IL1RL1) binding to IL-33. Q01638. AlphaLISA ST2-Fc/biotin-IL-33 interaction, 1 h. inhibition, % for hits at 17 µM. hit rate 2.3% among 78,000. AID 1259354; in the data active = inhibition above about 30%
Target sequence (Q01638 whole entry, looked up): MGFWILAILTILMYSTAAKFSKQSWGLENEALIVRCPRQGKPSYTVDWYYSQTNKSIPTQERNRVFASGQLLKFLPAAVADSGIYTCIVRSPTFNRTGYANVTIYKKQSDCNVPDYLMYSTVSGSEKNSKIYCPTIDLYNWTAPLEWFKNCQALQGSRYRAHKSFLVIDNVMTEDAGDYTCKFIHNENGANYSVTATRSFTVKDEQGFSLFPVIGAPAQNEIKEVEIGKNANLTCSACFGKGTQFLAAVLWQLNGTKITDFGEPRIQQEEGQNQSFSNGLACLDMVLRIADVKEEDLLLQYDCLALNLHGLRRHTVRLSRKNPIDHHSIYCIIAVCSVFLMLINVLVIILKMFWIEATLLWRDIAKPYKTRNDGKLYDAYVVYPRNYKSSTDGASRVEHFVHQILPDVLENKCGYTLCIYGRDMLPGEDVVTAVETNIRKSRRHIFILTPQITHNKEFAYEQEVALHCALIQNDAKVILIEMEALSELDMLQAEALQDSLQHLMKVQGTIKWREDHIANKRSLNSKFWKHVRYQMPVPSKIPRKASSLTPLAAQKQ
* = called active by the depositor; i = inactive; ! = not active in a repeat.

SMILES	ST2 inh
CCN(CC)S(=O)(=O)c1ccc(-c2csc(=Nc3ccc(F)cc3)n2CCCO)cc1	43%*
CCC(=O)N1CCc2cc(Br)cc(S(=O)(=O)N(CC)CC)c21	i
CC1=NN(c2cccc(Cl)c2)C(=O)/C1=C\c1ccc(-c2cc([N+](=O)[O-])ccc2O)o1	91%*
Clc1ccc(-c2csc(N3CCOCC3)n2)c(Cl)c1	i
COc1ccc(C(=O)NC2CC(=O)N(c3ccc(F)cc3)C2)cc1OC (configuration not stated)	i
COc1ccc(NC(=O)c2ccc(Cl)cc2)cc1	i
O=C(NC1CCCCC1)N1C[C@@H]2C[C@H](C1)c1ccc(-c3ccccc3CN3CCOCC3)c(=O)n1C2	i
NC(=O)c1cc2cc(Br)ccc2oc1=Nc1ccccc1	33%*
COc1ccc(C2CC(=O)C3=C(C2)Nc2ccccc2NC3c2ccc(C)o2)cc1 (configuration not stated)	i
COC(=O)c1c(NC(=O)CSc2nccn2C)sc2c1CCC(C(C)(C)C)C2 (configuration not stated)	35%*
CC(=O)n1c2ccccc2c2cc([N+](=O)[O-])ccc21	i
CCOc1ccc(C(=O)N2CCCC(c3nn(C)c(=O)n3CC)C2)o1 (configuration not stated)	i
Cc1ccc(NS(=O)(=O)c2ccc3[nH]c(=O)c(=O)[nH]c3c2)c(Cl)c1	37%*
CN1CCN(CCSc2ccc(Cl)cc2)CC1	i
CCN(Cc1noc(CC(C)C)n1)C(=O)c1cccc(=O)[nH]1	i
CCC(Nc1cccc(OC)c1)C(=O)N1CC=CCC1 (configuration not stated)	i
CC(O)c1nc2ccccc2n1Cc1ccccc1 (configuration not stated)	36%*
Cc1ccc(C2CC(c3cccs3)=NN2S(=O)(=O)c2ccc(C)cc2)cc1 (configuration not stated)	33%*
Cc1nc(S(=O)(=O)c2ccccc2)c(N2CCCCC2)o1	i
O=C(c1ccc(Cl)cc1)C(O)c1c[nH]c2ccccc12 (configuration not stated)	i
Cc1ccc(-c2[nH]nc3c2C(c2ccccc2F)C(C#N)=C(N)O3)cc1 (configuration not stated)	i
O=C(Nc1ccccc1O)c1cc2ccccc2o1	i
COc1ccccc1N1CCN(C(=O)c2cc3c(=O)n4cccc(C)c4nc3n2C)CC1	i
O=C(CN1C(=O)CC(c2ccccc2)Sc2ccccc21)NC1CCCC1 (configuration not stated)	i
Cc1ccc(C)c(CN2CCN(Cc3ccc4c(c3)OCO4)CC2)c1	i
SMILES	ST2 inh
COc1cccc(C2C(C(=O)OC3CCCC3)=C(C)NC3=C2C(=O)CC(c2ccccc2)C3)c1 (configuration not stated)	i
c1ccc(Nc2c(-c3ccccc3)nc3cnccn23)cc1	i
Cc1cc(N2C(=O)c3ccc([N+](=O)[O-])cc3C2=O)no1	i
O=C(COc1ccccc1)NN1C(=O)c2ccccc2C1=O	i
CC(=O)Nc1ccc(S(=O)(=O)N[C@H]2C[C@@H](c3nc(-c4ccc5c(c4)OCO5)no3)N(C)C2)cc1	i
COc1ccc(-c2cn3ccccc3n2)cc1F	i
O=C(Nc1nnc(CCS(=O)(=O)c2ccc(Cl)cc2)s1)c1ccc(F)cc1	i
CCN(CC)CCCN1C(=O)C(=O)C(=C(O)c2ccccc2)C1c1cccc([N+](=O)[O-])c1 (configuration not stated)	i
Cc1ccc(S(=O)(=O)N2CCN(S(=O)(=O)c3ccccc3)C2)cc1[N+](=O)[O-]	i
Cc1ccc(-c2cc(N3CCN(S(=O)(=O)c4ccc(C(C)C)cc4)CC3)ncn2)cc1	i
N#Cc1cccc(NC(=S)N[C@H]2CO[C@H]3[C@@H]2OC[C@@H]3n2cc(CC3CCCCC3)nn2)c1	i
O=[N+]([O-])c1ccc(C(=Nc2ccccc2)NO)cc1	i
O=[N+]([O-])c1ccc(S(=O)(=O)n2nnc3ccccc32)cc1	i
CN(CC1CCCNC1)C(=O)c1cccc(NCc2cccs2)c1 (configuration not stated)	i
Cn1c(=O)c(/C=C/c2cccs2)nc2ccccc21	36%*
CCN1CCc2c(sc(NC(=O)COc3ccc(Cl)cc3)c2C(=O)OC)C1	i
Cc1[nH]nc(SCC(=O)NCc2ccco2)c1[N+](=O)[O-]	i
CCN(CC)c1ccc(CNc2ccc3c(c2)ncn3C)cc1	50%*!
O=[N+]([O-])c1ccc(N2CCN(Cc3ccc(Br)o3)CC2)cc1	38%*
O=C1CCC[C@H]2[C@@H]3C[C@@H](CN(c4ncccc4C(F)(F)F)C3)CN12	i
COc1ccc(CNc2ccccc2[N+](=O)[O-])cc1	38%*
